Some test systems named below: DU-145 prostate; K-562 leukemia; MALME-3M melanoma; MDA-MB-231 breast; RXF 393 renal; SF-268 CNS; SF-295 CNS; SF-539 CNS; UACC-257 melanoma; M14 melanoma.
Assay in all cases: NCI-60 one-dose screen, 48 h (100 = growth as untreated, 0 = no growth, -100 = all killed)
Holding throughout (conditions): 10 µM unless noted

Several values for one entry are separate records, joined by “and”; a condition that tells them apart may be missing. Identical values can stand only once. About 83,000 compounds went through this panel and 20% of them were active in at least one assay; those are over-represented in the sample as a whole.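 For each line, cells grew in 96-well plates with the test compound present at a single concentration for 48 hours.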 Activity calls are given as the source filed them. The calls were made as follows: active = growth percent below 10; inactive = the rest.

For `O=C(O)c1ccccc1Cc1ccc(F)c2ccccc12`, the growth with DU-145 prostate was 90.6% (inactive) and 116% (inactive); in the assay with K-562 leukemia, 103% (inactive) and 98.4% (inactive); in the assay on MALME-3M melanoma it was 102% (inactive) and 117% (inactive); with MDA-MB-231 breast, 115% (inactive) and 106% (inactive); in the assay on RXF 393 renal, 107% (inactive) and 95.9% (inactive); with SF-268 CNS it was 102% (inactive) and 103% (inactive). In addition, the growth is 71.1% (inactive) and 103% (inactive) in the assay on SF-295 CNS; 117% (inactive) and 107% (inactive) in the assay on SF-539 CNS; 107% (inactive) and 98.8% (inactive) in the assay on UACC-257 melanoma; 129% (inactive) and 102% (inactive) in the assay on M14 melanoma.
In the case of `Cc1[nH]c(C(=O)Nc2nc3ccc(NC(=O)CCN)cc3s2)c(Cl)c1Cl`, the growth in the assay on DU-145 prostate was 48.4% (inactive); in the assay on K-562 leukemia, 6.04% (active); in the assay with MALME-3M melanoma it was 53.8% (inactive); in the assay with MDA-MB-231 breast, 51% (inactive); in the assay on RXF 393 renal it was 81.9% (inactive); in the assay on SF-268 CNS, 56.2% (inactive). In addition, the growth in the assay on SF-295 CNS is 95.7% (inactive); in the assay on SF-539 CNS, 52.1% (inactive); in the assay with UACC-257 melanoma, 96.8% (inactive); in the assay on M14 melanoma it was 44.1% (inactive).
Regarding `Cc1ccc(S(=O)(=O)OC[C@@]2(C)CC[C@]3(C)CC[C@]4(C)C(=C3C2)C=C[C@@H]2[C@@]3(C)CCCNC(C)(C)[C@@H]3CC[C@]24C)cc1`, the growth with DU-145 prostate is -1.23% (active); in the assay with K-562 leukemia, -28.1% (active); with MALME-3M melanoma it was 15.1% (inactive); in the assay on MDA-MB-231 breast it was -43.7% (active); in the assay with RXF 393 renal, -7.17% (active); with SF-268 CNS, 74.7% (inactive). Moreover, the growth in the assay with SF-295 CNS was 102% (inactive); in the assay on SF-539 CNS, 1.1% (active); in the assay on UACC-257 melanoma it was 61.9% (inactive); in the assay on M14 melanoma, -64.9% (active).
Regarding `CN(C)CCCn1c2c(c3ccc(N4CCNCC4)cc3c1=O)C(=O)c1ccccc1-2`, the growth in the assay on DU-145 prostate was -30.1% (active); with K-562 leukemia, -28.5% (active); in the assay on MALME-3M melanoma, 21% (inactive); with MDA-MB-231 breast it was -49.7% (active); in the assay with RXF 393 renal it was -78.8% (active); in the assay on SF-268 CNS it was -24.8% (active). Further, the growth in the assay with SF-295 CNS was -5.76% (active); in the assay with SF-539 CNS, 52.7% (inactive); with UACC-257 melanoma, 37.3% (inactive); in the assay on M14 melanoma, 19.4% (inactive).
Regarding `CCCCC#Cc1c(/C=C(\CCCC)SCC)n(C)c(=O)[nH]c1=O`, the growth was 110% (inactive) in the assay on DU-145 prostate; 72.2% (inactive) with K-562 leukemia; 112% (inactive) with MALME-3M melanoma; 102% (inactive) with MDA-MB-231 breast; -12.1% (active) in the assay on RXF 393 renal; 93.7% (inactive) in the assay on SF-268 CNS. Also, the growth in the assay with SF-295 CNS is 114% (inactive); in the assay on SF-539 CNS, 98.4% (inactive); in the assay with UACC-257 melanoma it was 98.9% (inactive); in the assay on M14 melanoma, 105% (inactive).
`O=C(N=Nc1c(O)[nH]c2ccccc12)Nc1ccc(Br)cc1`: the growth in the assay on DU-145 prostate was 93.3% (inactive); with K-562 leukemia it was 79% (inactive); in the assay with MALME-3M melanoma, 86.1% (inactive); in the assay with MDA-MB-231 breast, 110% (inactive); with RXF 393 renal it was 82.4% (inactive); with SF-268 CNS, 86.2% (inactive). The growth in the assay with SF-295 CNS was 93% (inactive); with SF-539 CNS, 83.6% (inactive); in the assay with UACC-257 melanoma it was 115% (inactive); in the assay on M14 melanoma it was 89.8% (inactive).
Turning to `C=C(C)[C@@H]1CC[C@]2(C(=O)N3CCN(C)CC3)CC[C@]3(C)[C@H](CC[C@@H]4[C@@]5(C)CC(CCCNC(C)=O)(CCCNC(C)=O)[C@H](OC(C)=O)C(C)(C)[C@@H]5CC[C@]43C)[C@@H]12`, the growth in the assay on DU-145 prostate was 108% (inactive); with K-562 leukemia it was 81.1% (inactive); in the assay with MALME-3M melanoma it was 98% (inactive); in the assay with MDA-MB-231 breast, 108% (inactive); with RXF 393 renal it was 109% (inactive); in the assay with SF-268 CNS it was 98.9% (inactive). The growth is 99.4% (inactive) in the assay with SF-295 CNS, 101% (inactive) in the assay with SF-539 CNS, 109% (inactive) with UACC-257 melanoma and 104% (inactive) in the assay on M14 melanoma.
Turning to `CCN(CC)CC(=O)Nc1ccc2ncnc(Nc3ccc(Oc4cccc(F)c4)c(Cl)c3)c2c1`, the growth is 57% (inactive) in the assay on DU-145 prostate; 2.08% (active) in the assay with K-562 leukemia; 45.2% (inactive) with MALME-3M melanoma; 49.3% (inactive) in the assay on MDA-MB-231 breast; 43.2% (inactive) with RXF 393 renal; 58.8% (inactive) with SF-268 CNS. The growth in the assay on SF-295 CNS is 87.2% (inactive); in the assay on SF-539 CNS, 83.5% (inactive); in the assay on UACC-257 melanoma it was 67.2% (inactive); in the assay on M14 melanoma, -33.8% (active).
Turning to `CCOc1ccc(N2C(N)=NC(N)=NC2(C)C)cc1`, the growth is 15.3% (inactive) and 104% (inactive) in the assay with DU-145 prostate; 10% (inactive) and 72.3% (inactive) in the assay with K-562 leukemia; 25.3% (inactive) and 91.9% (inactive) in the assay with MALME-3M melanoma; 49.5% (inactive) and 102% (inactive) in the assay on MDA-MB-231 breast; -4.94% (active) and 98.1% (inactive) in the assay with RXF 393 renal; 42.1% (inactive) and 97.5% (inactive) in the assay on SF-268 CNS. In addition, the growth is -31.9% (active) and 95.8% (inactive) in the assay on SF-295 CNS; -29.1% (active) and 92.4% (inactive) in the assay with SF-539 CNS; 19.3% (inactive) and 72.1% (inactive) with UACC-257 melanoma; 24.2% (inactive) and 89.3% (inactive) in the assay on M14 melanoma.
Consider `COc1ccc(-c2cc(-c3cccc(Cl)c3)c(C#N)c(=O)[nH]2)c(OC)c1`, for which the growth is 97.3% (inactive) with DU-145 prostate; 98.2% (inactive) in the assay on K-562 leukemia; 93.7% (inactive) in the assay with MALME-3M melanoma; 102% (inactive) in the assay with MDA-MB-231 breast; 90.8% (inactive) in the assay with RXF 393 renal; 90% (inactive) in the assay on SF-268 CNS. For the same compound, the growth was 98.2% (inactive) in the assay on SF-295 CNS, 92.6% (inactive) in the assay on SF-539 CNS, 102% (inactive) with UACC-257 melanoma and 98.2% (inactive) in the assay with M14 melanoma.
As to `Cc1ccc(-c2nc3nc(-c4ccccc4)nc(N4CCN(S(=O)(=O)c5ccccc5)CC4)c3o2)cc1`, the growth in the assay on DU-145 prostate is 96.6% (inactive); in the assay with K-562 leukemia, 97.7% (inactive); in the assay with MALME-3M melanoma, 84.2% (inactive); in the assay with MDA-MB-231 breast, 72.4% (inactive); in the assay with RXF 393 renal it was 66.3% (inactive); in the assay on SF-268 CNS, 66.8% (inactive). In addition, the growth with SF-295 CNS was 74.7% (inactive); in the assay with SF-539 CNS it was 52.5% (inactive); with UACC-257 melanoma it was 99% (inactive); in the assay with M14 melanoma, 96.7% (inactive).
On to `CN(C)C1CCN(C(=O)c2ccc(NC(=O)Nc3ccc(-c4nc(N5CCOCC5)c5cccn5n4)cc3)cc2)CC1`, for which the growth in the assay on DU-145 prostate was 0.561% (active); in the assay on K-562 leukemia, 18.9% (inactive); in the assay with MALME-3M melanoma, -32.6% (active); with MDA-MB-231 breast, 0.146% (active); in the assay on RXF 393 renal, -30.4% (active); with SF-268 CNS it was 2.29% (active). Moreover, the growth is -37.1% (active) in the assay with SF-295 CNS, -39.6% (active) with SF-539 CNS, -18.3% (active) in the assay with UACC-257 melanoma and -0.109% (active) in the assay on M14 melanoma.

These data come from PubChem BioAssay (NCI).
